Results on five compounds are retold here after PubChem BioAssay.

The source made the active and inactive calls.

Assay [1] can be described thus: small molecules captured by biotinylated probe aFSTL3 – biochemical, small-molecule microarray, fluorescence 635/667, stem cell growth factor project, primary screen (AID 1064).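 Also: measures binding of the biotinylated anti-FSTL3 antibody to printed compounds.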 Conditions: higher = more signal.
Assay [2] is described as follows: binders from COS7 lysate, DM2A8 probe, primary screen, torsin A project, cell lysate, small-molecule microarray, fluorescence 635/667 (AID 1065). Conditions: higher = more signal, COS7 lysate expressing mutant human TOR1A.
The nature of assay [3]: small molecules captured by biotinylated probe aFGF2 – biochemical, small-molecule microarray, fluorescence 635/667, stem cell growth factor project, primary screen (AID 1067).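 Also: measures binding of biotinylated aFGF2 protein to printed compounds on slides; z-score merges feature fluorescence and signal-to-noise across triplicate slides.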 Conditions: higher = more signal.
Assay [4] can be described thus: small molecules captured by biotinylated probe aFGF10 – biochemical, small-molecule microarray, fluorescence 635/667, stem cell growth factor project, primary screen (AID 1071).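 Also: score merges 667 nm spot intensity and signal to noise from triplicate slides.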 Particulars: higher = more signal.
In assay [5] the target is Neurogenic locus notch homolog protein 2 (Homo sapiens) (UniProt Q04721). As to the kind of experiment: small molecules binding Notch2 protein – biochemical, small-molecule microarray, 635 nm fluorescence, stem cell growth factors, primary screen (AID 1073). Conditions: higher = more signal.
The target in assay [6] is Pro-neuregulin-1, membrane-bound isoform (Homo sapiens) (UniProt Q02297). As to the kind of experiment: small molecules binding neuregulin-1 protein – biochemical, small-molecule microarray, fluorescence 635/667, psychiatric disease protein project, primary screen (AID 1075).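 Also: score combines 667 nm spot fluorescence with signal to noise.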 Conditions: NRG1 binding, 635 nm fluorescence, higher = more signal.
Assay [7] has as its system Neuregulin-1 EGF-like domain. As to the kind of experiment: small molecules binding NRG1 EGF domain – biochemical, small-molecule microarray, 635 nm fluorescence, primary screen (AID 1081).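 Also: binding of the protein to compounds printed on small-molecule microarray slides.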 Particulars: higher = more signal.
The nature of assay [8]: FRG1 expression reporter modulators in myotubes – cell-based, C2C12 myotubes, firefly/Renilla luciferase, luminescence, FRG1 inhibition for FSHD, primary screen (AID 1084). Conditions: FRG1 promoter luciferase, higher = more signal, called active from +8 up or from −8 down.
A short description of assay [9]: small molecules captured by biotinylated probe aFST – biochemical, small-molecule microarray, fluorescence 635/667, stem cell growth factor project, primary screen (AID 1086).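 Also: score merges 667 nm fluorescence with signal-to-noise of each printed compound spot.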 Conditions: higher = more signal.
Assay [10] is described as follows: binders of probe aHhip on microarray, primary screen, stem cell growth factor project, biochemical, small-molecule microarray, fluorescence 635/667 (AID 1087).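 Also: score merges spot fluorescence at 667nm with spot signal to noise ratio.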 Particulars: higher = more signal.
Assay [11] relates to PRMT1 (protein arginine N-methyltransferase 1). As to the kind of experiment: small molecules binding arginine methyltransferase PRMT1 – biochemical, small-molecule microarray, 635 nm fluorescence, primary screen (AID 1088).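 Also: binding of Prmt1 protein to compounds spotted on small-molecule microarray slides.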 Conditions: higher = more signal.
A short description of assay [12]: growth effects on S. cerevisiae YJM789 – YJM789 clinical isolate, OD600, 24 h, basal, primary screen (AID 1089).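 Also: growth of clinical yeast isolate S. cerevisiae YJM 789 seeded 1000 cells per well; test concentration not given here.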 Particulars: higher = more signal, called active from +8 up or from −8 down.
Assay [13] in a line: S. pombe growth modifiers, basal conditions – strain 972, OD600, 24 h, no modulator, primary screen (AID 1090).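 Also: basal condition with compound alone and no growth modifier present; test concentration not given here.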 Conditions: S. pombe 972 growth, higher = more signal, called active from +8 up or from −8 down.
A short description of assay [14]: budding yeast growth modifiers under rapamycin – strain BY4716, OD600, 96 h, primary screen (AID 1091). Also: test concentration not given here. Particulars: S. cerevisiae BY4716 + rapamycin, higher = more signal, called active from +8 up or from −8 down.
For assay [15], the target named is Torsin-1A-interacting protein 2 (Homo sapiens) (UniProt Q8NFQ8). As to the kind of experiment: small molecules binding lysate-expressed LULL1 – cell lysate, human LULL1 lysate, 635/667 nm fluorescence, primary screen (AID 1092).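 Also: score merges per-feature 667 nm fluorescence with signal-to-noise.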 Particulars: small-molecule microarray, hLULL1 lysate binding, 635 nm fluorescence; higher = more signal.
A short description of assay [16]: optical density change of DRC41 E. coli – strain DRC41, OD650, 24 h, E. coli filamentation project, primary screen (AID 1093).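 Also: MC1000 strain lacking acrAB efflux and sulA so SOS filamentation is blocked; test concentration not given here.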 Conditions: E. coli DRC41 growth, higher = more signal, called active from +8 up or from −8 down.
A short description of assay [17]: probe aLefty2 binding to arrayed compounds – biochemical, biotinylated probe, 635/667 nm fluorescence, primary screen (AID 1094).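 Also: score merges spot fluorescence near 667 nm with spot signal-to-noise ratio.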 Particulars: small-molecule microarray, higher = more signal.
The test system of assay [18] is Noggin (protein binding on small-molecule microarray). As to the kind of experiment: small molecules binding Noggin protein – biochemical, 635/667 nm fluorescence, primary screen (AID 1095).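 Also: score merges 667 nm feature fluorescence with signal to noise over triplicate slides.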 Conditions: 635 nm fluorescence, higher = more signal.
Assay [19] addresses Neurogenic locus notch homolog protein 3 (Homo sapiens) (UniProt Q9UM47). As to the kind of experiment: small molecules binding NOTCH3 protein – biochemical, 635/667 nm fluorescence, primary screen (AID 1096). Particulars: small-molecule microarray, 635 nm fluorescence, higher = more signal.
The nature of assay [20]: probe aEGFR binding to arrayed compounds – biochemical, biotinylated probe, 635/667 nm fluorescence, primary screen (AID 1097).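 Also: probe is a biotinylated anti-EGFR antibody binding compounds printed on slides; score combines fluorescence near 667 nm and signal to noise of each spot.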 Particulars: small-molecule microarray, higher = more signal.

Sequence of Neurogenic locus notch homolog protein 2 (Homo sapiens) (Q04721 whole entry, looked up, canonical isoform): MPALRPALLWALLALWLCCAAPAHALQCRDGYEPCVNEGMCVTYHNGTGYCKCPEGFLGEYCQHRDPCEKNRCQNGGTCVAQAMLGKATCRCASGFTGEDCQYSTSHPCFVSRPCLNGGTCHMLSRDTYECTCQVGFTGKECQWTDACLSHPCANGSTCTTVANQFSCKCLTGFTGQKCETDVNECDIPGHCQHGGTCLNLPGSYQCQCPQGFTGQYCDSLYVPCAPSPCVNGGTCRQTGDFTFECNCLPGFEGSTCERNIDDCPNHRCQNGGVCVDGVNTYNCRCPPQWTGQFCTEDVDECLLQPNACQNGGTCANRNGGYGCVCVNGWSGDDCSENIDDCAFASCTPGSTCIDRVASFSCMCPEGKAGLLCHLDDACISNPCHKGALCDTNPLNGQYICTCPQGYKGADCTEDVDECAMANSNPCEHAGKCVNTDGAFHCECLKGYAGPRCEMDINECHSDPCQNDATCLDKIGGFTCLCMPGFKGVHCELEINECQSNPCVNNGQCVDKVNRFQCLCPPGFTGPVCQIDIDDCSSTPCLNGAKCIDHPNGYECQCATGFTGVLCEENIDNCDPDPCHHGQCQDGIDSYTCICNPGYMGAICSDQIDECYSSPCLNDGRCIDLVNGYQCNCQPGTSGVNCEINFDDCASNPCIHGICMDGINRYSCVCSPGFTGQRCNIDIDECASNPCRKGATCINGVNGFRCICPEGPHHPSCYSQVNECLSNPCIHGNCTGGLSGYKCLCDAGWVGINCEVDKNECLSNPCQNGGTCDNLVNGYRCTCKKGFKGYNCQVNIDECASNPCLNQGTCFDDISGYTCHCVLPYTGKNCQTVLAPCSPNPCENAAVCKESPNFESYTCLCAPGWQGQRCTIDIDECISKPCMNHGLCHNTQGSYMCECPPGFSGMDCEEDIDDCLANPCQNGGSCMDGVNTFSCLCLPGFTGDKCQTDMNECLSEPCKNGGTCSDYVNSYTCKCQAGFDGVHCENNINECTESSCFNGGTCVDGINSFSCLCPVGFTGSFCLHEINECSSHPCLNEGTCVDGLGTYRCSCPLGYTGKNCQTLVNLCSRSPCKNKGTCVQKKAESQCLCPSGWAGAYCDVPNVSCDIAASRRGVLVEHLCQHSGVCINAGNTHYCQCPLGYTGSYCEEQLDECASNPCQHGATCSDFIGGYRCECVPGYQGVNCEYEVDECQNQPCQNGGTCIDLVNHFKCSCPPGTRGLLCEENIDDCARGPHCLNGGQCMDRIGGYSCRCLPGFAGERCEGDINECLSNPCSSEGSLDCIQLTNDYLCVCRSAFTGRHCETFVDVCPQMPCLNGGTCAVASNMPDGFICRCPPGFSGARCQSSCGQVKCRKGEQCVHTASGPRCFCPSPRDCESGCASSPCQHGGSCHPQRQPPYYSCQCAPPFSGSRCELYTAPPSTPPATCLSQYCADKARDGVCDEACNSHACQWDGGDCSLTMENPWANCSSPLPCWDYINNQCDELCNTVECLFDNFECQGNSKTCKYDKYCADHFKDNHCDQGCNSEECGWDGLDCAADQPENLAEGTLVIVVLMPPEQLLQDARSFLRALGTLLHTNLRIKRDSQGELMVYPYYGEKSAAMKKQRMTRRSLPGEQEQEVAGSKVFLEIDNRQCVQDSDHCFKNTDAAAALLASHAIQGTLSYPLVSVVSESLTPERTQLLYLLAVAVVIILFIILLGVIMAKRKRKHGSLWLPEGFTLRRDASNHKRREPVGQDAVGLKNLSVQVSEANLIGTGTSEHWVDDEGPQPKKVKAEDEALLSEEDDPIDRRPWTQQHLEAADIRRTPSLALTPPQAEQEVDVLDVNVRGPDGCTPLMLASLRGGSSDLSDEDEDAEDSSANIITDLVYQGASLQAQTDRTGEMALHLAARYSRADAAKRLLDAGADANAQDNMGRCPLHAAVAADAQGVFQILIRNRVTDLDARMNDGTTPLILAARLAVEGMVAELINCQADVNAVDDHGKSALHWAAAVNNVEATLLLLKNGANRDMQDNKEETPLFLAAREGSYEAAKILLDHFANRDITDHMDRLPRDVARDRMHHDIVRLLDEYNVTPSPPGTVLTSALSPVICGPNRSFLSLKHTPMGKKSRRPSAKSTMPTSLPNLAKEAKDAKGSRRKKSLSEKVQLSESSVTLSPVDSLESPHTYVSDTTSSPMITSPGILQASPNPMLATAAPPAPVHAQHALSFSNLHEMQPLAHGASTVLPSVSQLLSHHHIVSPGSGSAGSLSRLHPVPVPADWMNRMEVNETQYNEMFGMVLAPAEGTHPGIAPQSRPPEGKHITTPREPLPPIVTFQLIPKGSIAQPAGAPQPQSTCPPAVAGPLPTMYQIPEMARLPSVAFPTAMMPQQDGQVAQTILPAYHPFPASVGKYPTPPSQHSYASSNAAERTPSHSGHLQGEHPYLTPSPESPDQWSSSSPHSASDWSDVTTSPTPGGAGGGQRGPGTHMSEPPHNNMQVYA
Sequence of Torsin-1A-interacting protein 2 (Homo sapiens) (Q8NFQ8 whole entry, looked up): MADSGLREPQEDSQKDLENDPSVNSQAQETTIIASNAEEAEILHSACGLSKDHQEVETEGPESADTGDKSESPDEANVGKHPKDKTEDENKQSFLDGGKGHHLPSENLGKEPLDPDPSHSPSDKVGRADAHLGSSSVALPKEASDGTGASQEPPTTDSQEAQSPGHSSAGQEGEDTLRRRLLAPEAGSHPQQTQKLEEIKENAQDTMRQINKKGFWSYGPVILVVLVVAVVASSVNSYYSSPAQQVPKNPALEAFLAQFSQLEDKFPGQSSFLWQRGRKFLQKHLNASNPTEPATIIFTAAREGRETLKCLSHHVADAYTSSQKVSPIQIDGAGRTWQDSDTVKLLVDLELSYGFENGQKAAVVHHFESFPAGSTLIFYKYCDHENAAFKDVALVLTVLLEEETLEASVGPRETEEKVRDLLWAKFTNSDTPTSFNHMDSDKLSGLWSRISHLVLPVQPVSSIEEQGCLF
Sequence of Pro-neuregulin-1, membrane-bound isoform (Homo sapiens) (Q02297 whole entry, looked up, the tested form may be a part, canonical isoform): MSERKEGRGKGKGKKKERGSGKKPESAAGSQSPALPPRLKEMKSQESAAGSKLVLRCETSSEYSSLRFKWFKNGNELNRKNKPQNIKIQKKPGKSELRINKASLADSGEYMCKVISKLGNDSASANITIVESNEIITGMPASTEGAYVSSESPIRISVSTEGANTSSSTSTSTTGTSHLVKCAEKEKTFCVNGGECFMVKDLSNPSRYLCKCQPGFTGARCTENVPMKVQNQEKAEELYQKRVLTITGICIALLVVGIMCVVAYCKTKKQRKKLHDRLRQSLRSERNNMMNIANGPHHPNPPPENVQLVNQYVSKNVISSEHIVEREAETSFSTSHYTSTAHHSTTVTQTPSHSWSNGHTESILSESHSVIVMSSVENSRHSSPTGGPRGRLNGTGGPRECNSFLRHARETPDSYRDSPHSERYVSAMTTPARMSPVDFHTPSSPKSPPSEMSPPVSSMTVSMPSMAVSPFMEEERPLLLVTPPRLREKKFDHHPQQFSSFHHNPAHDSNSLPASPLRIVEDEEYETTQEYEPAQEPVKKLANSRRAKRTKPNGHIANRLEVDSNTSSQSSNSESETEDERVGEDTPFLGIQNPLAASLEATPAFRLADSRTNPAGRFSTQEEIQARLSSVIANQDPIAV

As for `COc1ccc(C(O)C2C=CC3C(=O)N(C)C(=O)C3N2Nc2ccccc2)cc1` (stereo not given), the composite z-score in assay [1] was found to be 0.402; in [2], 0.467; in [3] it was 0.042; in assay [4], 0.701; in [5], 1.7; in assay [6] it was 2.03. The composite z-score in [7] was 1.27; in assay [9], 0.791; in assay [10], -0.271; in assay [11], 1.29; in [15] it was 3.3; in assay [17], 0.156. For the same compound, the composite z-score is -0.357 in assay [18], 1.06 in assay [19] and 0.147 in assay [20]. In addition, the z-score in assay [8] is 1.71 (inactive); in assay [12], -0.0991 (inactive); in [13], -0.546 (inactive); in assay [14], 0.695 (inactive); in assay [16] it was -0.238 (inactive).

For the compound `C=C(C(=O)CC[C@@H](OC(=O)c1cccnc1)c1cccc(OCCO)c1)C(C)C`, the composite z-score was -0.512 in [1]; -0.0785 in [2]; -0.167 in [3]; 0.684 in [4]; -0.0786 in assay [5]; -0.145 in [6]. Further, the composite z-score is -0.284 in assay [7]; 0.267 in assay [9]; -0.236 in assay [10]; 0.271 in [11]; -0.826 in assay [15]; -0.0962 in assay [17]. For the same compound, the figures for the composite z-score in [18], in assay [19] and in assay [20] were 0.597, 0.144 and 0.0391, respectively. In addition, the z-score is 1.2 (inactive) in [8]; -1.11 (inactive) in assay [12]; -0.0738 (inactive) in [13]; 1.04 (inactive) in assay [14]; 1.12 (inactive) in assay [16].

Turning to `CC[C@@H]1C=C(C(=O)O)[C@H](c2cccc(Cl)c2)N1S(=O)(=O)c1ccc(C)cc1`, the composite z-score in assay [1] amounted to 0.0801; in assay [2], 0.969; in assay [3] it was 0.0263; in assay [4] it was 0.516; in assay [5], 1.36; in [6], 1.27. The composite z-score was 0.855 in assay [7]; 0.177 in [9]; 0.0424 in assay [10]; 0.877 in assay [11]; 3.5 in [15]; 0.0595 in assay [17]. The composite z-score in [18] was -0.791; in assay [19], -0.118; in assay [20] it was -0.128. Besides, the z-score is -1.53 (inactive) in assay [8]; -0.848 (inactive) in assay [12]; -0.874 (inactive) in assay [13]; -0.177 (inactive) in [14]; -0.944 (inactive) in [16].

Turning to `O=C1c2ccccc2[C@@]2(Cc3ccccc3N(CC(F)(F)F)C2=O)[C@H](c2ccc(CO)cc2)N1Cc1ccccc1`, the composite z-score is 0.386 in [1]; 0.0025 in assay [2]; -0.124 in assay [3]; 0.316 in assay [4]; -0.661 in [5]; 0.0876 in [6]. For the same compound, the composite z-score was -0.533 in assay [7]; -0.0539 in assay [9]; -0.129 in [10]; 0.349 in assay [11]; -0.117 in assay [15]; -0.147 in assay [17]. The values for the composite z-score in assay [18], in [19] and in assay [20] were 0.666, -0.242 and -0.177, respectively. Further, the z-score in assay [8] is 0.605 (inactive); in assay [12] it was 0.633 (inactive); in [13], -0.269 (inactive); in assay [14], -1.49 (inactive); in assay [16] it was -1.91 (inactive).

Regarding `COC(=O)C1(CC(C)C)C=C2C(=C(C)C(=O)C2C)CN1` (stereo not given), the composite z-score in [1] was 1.72; in assay [2], 0.126; in assay [3], 0.317; in assay [4], -0.302; in assay [5], 0.28; in assay [6], -0.304. Besides, the composite z-score is 0.641 in [7]; 1.58 in [9]; 1.43 in assay [10]; -0.999 in [11]; 2.1 in assay [15]; 0.374 in assay [17]. In addition, the composite z-score in assay [18] was -0.054; in assay [19], 0.379; in [20], 0.449. Moreover, the z-score in assay [8] is 2.36 (inactive); in [12] it was -0.355 (inactive); in assay [13] it was 0.543 (inactive); in assay [14], 0.202 (inactive); in assay [16] it was -0.698 (inactive).
